Test results reported in PubChem BioAssay AID1159580 (chemical genetic matrix, 2015).
The campaign covered roughly 5,500 compounds. About 2,000 (36%) were called active. About 18% were inconclusive and are not listed. No stated cut-off is given here; in the data, active means normalized growth mostly below about 0.91 (no sharp cut-off); inconclusive means no clear call, values can overlap the other calls; inactive means mostly above about 0.92. Some of the results follow.

Experiment: chemical genetic growth profiling, strain panel (AID 1159580);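 further: tested at 20 µM; growth read once vehicle control cultures reached saturation at 30 °C; 1 = growth at the plate median or of vehicle wells; lower values mean less growth of the strain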
Conditions: S. cerevisiae deletion strains, growth OD

Measured: normalized growth

NC(=O)CS(=O)C(c1ccccc1)c1ccccc1 (centres undefined)
inactive: locus YAL021C, strain ccr4, hits give low values 1.01 | locus YAL026C, strain drs2, hits give low values 1.04 | locus YAL030W, strain snc1, hits give low values 1.02 | locus YBL061C, strain skt5, hits give low values 1.02 | locus YBR009C, strain hhf1, hits give low values 0.976 | locus YBR023C, strain chs3, hits give low values 1.03 | locus YBR171W, strain sec66, hits give low values 1.02 | locus YBR231C, strain swc5, hits give low values 1 | locus YBR279W, strain paf1, hits give low values 1.02 | locus YCL011C, strain gbp2, hits give low values 1.02 | locus YCL016C, strain dcc1, hits give low values 1.04 | locus YCL069W, strain vba3, hits give low values 0.998 | locus YCR088W, strain abp1, hits give low values 1.01 | locus YDL005C, strain med2, hits give low values 1.03 | locus YDL040C, strain nat1, hits give low values 0.998 | locus YDR001C, strain nth1, hits give low values 1 | locus YDR069C, strain doa4, hits give low values 1.02 | locus YDR137W, strain rgp1, hits give low values 1.05 | locus YDR159W, strain sac3, hits give low values 0.939 | locus YDR195W, strain ref2 0.981 | locus YDR297W, strain sur2, hits give low values 0.994 | locus YDR334W, strain swr1, hits give low values 1 | locus YDR335W, strain msn5, hits give low values 1.02 | locus YDR392W, strain spt3, hits give low values 0.968 | locus YEL003W, strain gim4, hits give low values 0.99 | locus YEL037C, strain rad23, hits give low values 1.01 | locus YEL061C, strain CIN8 (second series), hits give low values 1.01 | locus YER015W, strain faa2, hits give low values 1.01 | locus YER016W, strain bim1, hits give low values 1.02 | locus YER111C, strain swi4, hits give low values 1.01 | locus YER155C, strain BEM2 (second series), hits give low values 1.02 | locus YFR010W, strain ubp6, hits give low values 0.987 | locus YGL167C, strain pmr1, hits give low values 1 | locus YGL173C, strain kem1, hits give low values 1 | locus YGL227W, strain vid30, hits give low values 1.01 | locus YGL240W, strain doc1, hits give low values 1.01 | locus YGL253W, strain hxk2, hits give low values 1.03 | locus YHR013C, strain ard1, hits give low values 1.05 | locus YHR027C, strain rpn1, hits give low values 1.01 | locus YHR030C, strain SLT2, hits give low values 1.04 | locus YHR079C, strain IRE1, hits give low values 1.04 | locus YHR142W, strain chs7, hits give low values 1.01 | locus YJL092W, strain hpr5, hits give low values 1 | locus YJL095W, strain BCK1 (second series), hits give low values 1.02 | locus YJL095W, strain BCK1, hits give low values 0.996 | locus YJL115W, strain asf1, hits give low values 1.01 | locus YJL129C, strain trk1, hits give low values 1.04 | locus YJL154C, strain vps35, hits give low values 1.01 | locus YJL164C, strain tpk1, hits give low values 0.988 | locus YJL166W, strain qcr8, hits give low values 0.982 | locus YJL187C, strain SWE1, hits give low values 1.01 | locus YJR066W, strain TOR1, hits give low values 0.977 | locus YKL160W, strain elf1, hits give low values 1.05 | locus YKR026C, strain gcn3, hits give low values 1.01 | locus YKR091W, strain srl3, hits give low values 1.01 | locus YLL001W, strain dnm1, hits give low values 0.972 | locus YLL026W, hits give low values 1 | locus YLL041C, strain sdh2, hits give low values 1 | locus YLR027C, strain aat2, hits give low values 0.985 | locus YLR113W, strain HOG1, hits give low values 0.961 | locus YLR221C, strain rsa3, hits give low values 0.977 | locus YLR258W, strain gsy2, hits give low values 1.03 | locus YLR262C, strain YPT6 (second series), hits give low values 1.01 | locus YLR320W, strain mms22, hits give low values 0.958 | locus YLR342W, strain FKS1, hits give low values 1.02 | locus YLR357W, strain rsc2, hits give low values 0.997 | locus YLR370C, strain arc18, hits give low values 1.02 | locus YLR384C, strain iki3, hits give low values 1.02 | locus YML120C, strain ndi1, hits give low values 0.981 | locus YMR058W, strain fet3, hits give low values 1.02 | locus YMR125W, strain sto1, hits give low values 1.04 | locus YMR129W, hits give low values 1.01 | locus YMR205C, strain PFK2, hits give low values 1.01 | locus YMR231W, strain pep5, hits give low values 0.999 | locus YNL071W, strain lat1, hits give low values 1.02 | locus YNL183C, strain NPR1, hits give low values 0.958 | locus YNL209W, strain ssb2, hits give low values 1.01 | locus YNL248C, strain rpa49, hits give low values 1.04 | locus YNL322C, strain KRE1 (second series), hits give low values 1.02 | locus YNR049C, strain mso1, hits give low values 1.03 | locus YOR001W, strain rrp6, hits give low values 0.928 | locus YOR070C, strain gyp1, hits give low values 1.01 | locus YOR080W, strain dia2, hits give low values 1.01 | locus YOR083W, strain WHI5, hits give low values 0.976 | locus YOR106W, strain vam3, hits give low values 1.02 | locus YOR231W, strain MKK1, hits give low values 1.02 | locus YOR265W, strain rbl2, hits give low values 1.01 | locus YOR270C, strain vph1, hits give low values 1.05 | locus YOR290C, strain snf2, hits give low values 1.06 | locus YPL051W, strain arl3, hits give low values 1.06 | locus YPL078C, strain atp4, hits give low values 1.05 | locus YPL106C, strain sse1, hits give low values 1.04 | locus YPL240C, strain hsp82, hits give low values 1 | locus YPL256C, strain CLN2, hits give low values 1.06
